# Measured values published in PMC7862700, “An all-to-all approach to the identification of sequence-specific readers for epigenetic DNA modifications on cytosine”.
# What was measured:
# Test in all cases: DAPPL (digital affinity profiling via proximity ligation, sequencing); 10 mM Tris-HCl pH 7.5, 50 mM NaCl, 1 mM DTT, 4% glycerol, room temperature, 30 min; GST-TFs on glutathione beads, 16-mer random dsDNA library, 0.1% formaldehyde crosslink after washing; high values mean tight binding
# Settings in all cases: protein: recombinant; tags: N-terminal GST; dsDNA, one strand shown
# ELK1 = biological target: T1, ELK1 (Homo sapiens, UniProt P19419 1-428)
# T1 sequence: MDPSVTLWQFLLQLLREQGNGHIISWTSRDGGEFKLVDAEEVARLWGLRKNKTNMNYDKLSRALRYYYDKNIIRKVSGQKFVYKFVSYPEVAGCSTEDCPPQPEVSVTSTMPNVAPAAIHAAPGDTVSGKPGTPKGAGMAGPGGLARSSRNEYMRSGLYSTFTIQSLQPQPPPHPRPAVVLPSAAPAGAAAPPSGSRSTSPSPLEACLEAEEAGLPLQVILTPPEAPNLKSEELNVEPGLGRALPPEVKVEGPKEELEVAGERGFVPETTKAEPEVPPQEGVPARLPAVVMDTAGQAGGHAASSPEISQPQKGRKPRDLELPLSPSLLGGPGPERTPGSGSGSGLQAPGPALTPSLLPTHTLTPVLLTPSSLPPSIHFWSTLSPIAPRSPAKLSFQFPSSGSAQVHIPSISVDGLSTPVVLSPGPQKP
# Procedure, shortened: (§1)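 A tag-only sample was pooled with DNA-barcoded human transcription factors that had been expressed in yeast as GST fusions and captured on glutathione beads. The pools were incubated for 30 min at room temperature with 200 nmole of a random double-stranded 16-mer DNA library in Tris/NaCl/DTT/glycerol buffer, then washed, crosslinked with 0.1% formaldehyde, proximity-ligated (BsaI/T4 ligase, 1 h, 37 °C), PCR-amplified and sequenced on an Illumina NextSeq500. Binding signal is each hexamer's read frequency for a factor divided by its frequency for the tag-only sample.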
# GABPA = biological target: T2, GABPA (Homo sapiens, UniProt Q06546 1-454)
# T2 sequence: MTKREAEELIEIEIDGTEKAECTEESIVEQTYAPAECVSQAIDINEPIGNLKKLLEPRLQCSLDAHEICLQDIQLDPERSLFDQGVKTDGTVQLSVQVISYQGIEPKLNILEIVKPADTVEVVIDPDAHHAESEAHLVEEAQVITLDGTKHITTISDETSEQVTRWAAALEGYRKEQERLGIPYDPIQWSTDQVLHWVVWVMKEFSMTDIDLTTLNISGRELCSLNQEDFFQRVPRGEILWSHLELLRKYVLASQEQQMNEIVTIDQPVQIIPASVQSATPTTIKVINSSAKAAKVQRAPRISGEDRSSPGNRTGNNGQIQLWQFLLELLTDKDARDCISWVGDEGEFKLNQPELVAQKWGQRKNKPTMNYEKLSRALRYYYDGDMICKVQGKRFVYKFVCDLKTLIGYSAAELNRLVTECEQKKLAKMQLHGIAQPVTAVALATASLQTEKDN
# Procedure, shortened: as §1
# ERG = biological target: T3, ERG (Homo sapiens, UniProt P11308 1-479)
# T3 sequence: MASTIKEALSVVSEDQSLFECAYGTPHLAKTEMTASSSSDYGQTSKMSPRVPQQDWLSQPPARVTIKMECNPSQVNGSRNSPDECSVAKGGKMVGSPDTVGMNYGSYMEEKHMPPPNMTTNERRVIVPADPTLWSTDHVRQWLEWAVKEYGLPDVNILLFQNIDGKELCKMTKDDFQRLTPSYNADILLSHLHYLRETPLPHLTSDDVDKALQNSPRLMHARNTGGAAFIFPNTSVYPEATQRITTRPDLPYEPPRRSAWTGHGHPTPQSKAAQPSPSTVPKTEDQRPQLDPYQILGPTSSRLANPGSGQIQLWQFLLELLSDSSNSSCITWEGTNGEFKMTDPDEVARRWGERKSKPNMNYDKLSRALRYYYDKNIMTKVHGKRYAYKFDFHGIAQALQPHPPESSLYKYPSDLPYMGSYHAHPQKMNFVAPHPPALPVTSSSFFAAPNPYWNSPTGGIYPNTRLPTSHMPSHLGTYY
# Procedure, shortened: as §1
# ELF1 = ELF1 (Homo sapiens, UniProt P32519 1-619)
# Sequence of ELF1 (P32519 whole entry): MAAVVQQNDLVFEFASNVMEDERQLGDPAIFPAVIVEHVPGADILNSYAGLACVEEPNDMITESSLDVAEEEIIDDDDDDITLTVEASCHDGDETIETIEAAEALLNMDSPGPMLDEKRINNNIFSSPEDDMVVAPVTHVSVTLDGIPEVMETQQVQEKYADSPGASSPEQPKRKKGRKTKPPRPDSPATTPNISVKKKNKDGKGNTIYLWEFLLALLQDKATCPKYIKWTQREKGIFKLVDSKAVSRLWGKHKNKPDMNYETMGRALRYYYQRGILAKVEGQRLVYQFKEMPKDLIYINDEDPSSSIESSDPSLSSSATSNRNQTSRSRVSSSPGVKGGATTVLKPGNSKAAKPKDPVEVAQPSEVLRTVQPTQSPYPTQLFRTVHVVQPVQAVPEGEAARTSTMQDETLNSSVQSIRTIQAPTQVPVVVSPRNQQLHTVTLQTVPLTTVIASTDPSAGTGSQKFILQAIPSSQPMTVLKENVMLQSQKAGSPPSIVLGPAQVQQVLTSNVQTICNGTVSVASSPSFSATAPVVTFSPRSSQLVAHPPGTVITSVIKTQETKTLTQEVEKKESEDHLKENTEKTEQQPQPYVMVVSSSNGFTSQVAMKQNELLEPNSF
# Procedure, shortened: as §1
# EHF = biological target: T4, EHF (Homo sapiens, UniProt Q9NZC4 1-300)
# T4 sequence: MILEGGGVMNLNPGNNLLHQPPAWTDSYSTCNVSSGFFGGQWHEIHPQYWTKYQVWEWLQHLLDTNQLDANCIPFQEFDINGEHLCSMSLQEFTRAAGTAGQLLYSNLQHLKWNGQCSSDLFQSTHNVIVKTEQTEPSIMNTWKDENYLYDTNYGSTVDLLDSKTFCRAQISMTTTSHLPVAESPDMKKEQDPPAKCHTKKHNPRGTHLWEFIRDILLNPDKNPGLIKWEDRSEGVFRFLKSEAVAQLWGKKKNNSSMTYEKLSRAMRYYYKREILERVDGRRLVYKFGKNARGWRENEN
# Procedure, shortened: as §1
# FEV = biological target: T5, FEV (Homo sapiens, UniProt Q99581 1-238)
# T5 sequence: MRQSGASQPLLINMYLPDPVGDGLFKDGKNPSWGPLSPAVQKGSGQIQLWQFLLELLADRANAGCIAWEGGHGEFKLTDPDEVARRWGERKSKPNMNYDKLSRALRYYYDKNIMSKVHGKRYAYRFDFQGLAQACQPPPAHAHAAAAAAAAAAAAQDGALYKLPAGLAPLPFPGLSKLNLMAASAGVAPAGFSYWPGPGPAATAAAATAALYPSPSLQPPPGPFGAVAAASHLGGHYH
# Procedure, shortened: as §1
# ETV5 = ETV5 (Homo sapiens, UniProt P41161 1-510)
# Sequence of ETV5 (P41161 whole entry): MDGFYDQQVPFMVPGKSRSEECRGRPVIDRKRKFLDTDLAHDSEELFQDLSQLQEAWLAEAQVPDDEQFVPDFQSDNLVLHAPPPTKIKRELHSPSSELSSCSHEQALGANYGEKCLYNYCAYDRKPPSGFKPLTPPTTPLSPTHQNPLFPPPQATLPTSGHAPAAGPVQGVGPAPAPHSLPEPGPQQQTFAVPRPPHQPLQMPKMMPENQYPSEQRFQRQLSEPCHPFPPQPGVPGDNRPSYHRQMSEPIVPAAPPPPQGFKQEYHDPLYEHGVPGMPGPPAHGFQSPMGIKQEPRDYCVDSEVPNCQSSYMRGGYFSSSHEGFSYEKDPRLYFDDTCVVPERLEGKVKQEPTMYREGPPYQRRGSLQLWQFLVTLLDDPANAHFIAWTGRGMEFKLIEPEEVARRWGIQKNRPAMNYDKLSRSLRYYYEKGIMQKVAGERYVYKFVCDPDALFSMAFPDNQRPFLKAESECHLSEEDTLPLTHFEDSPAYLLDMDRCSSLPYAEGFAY
# Procedure, shortened: as §1
# ELF4 = ELF4 (Homo sapiens, UniProt Q99607 1-663)
# Sequence of ELF4 (Q99607 whole entry): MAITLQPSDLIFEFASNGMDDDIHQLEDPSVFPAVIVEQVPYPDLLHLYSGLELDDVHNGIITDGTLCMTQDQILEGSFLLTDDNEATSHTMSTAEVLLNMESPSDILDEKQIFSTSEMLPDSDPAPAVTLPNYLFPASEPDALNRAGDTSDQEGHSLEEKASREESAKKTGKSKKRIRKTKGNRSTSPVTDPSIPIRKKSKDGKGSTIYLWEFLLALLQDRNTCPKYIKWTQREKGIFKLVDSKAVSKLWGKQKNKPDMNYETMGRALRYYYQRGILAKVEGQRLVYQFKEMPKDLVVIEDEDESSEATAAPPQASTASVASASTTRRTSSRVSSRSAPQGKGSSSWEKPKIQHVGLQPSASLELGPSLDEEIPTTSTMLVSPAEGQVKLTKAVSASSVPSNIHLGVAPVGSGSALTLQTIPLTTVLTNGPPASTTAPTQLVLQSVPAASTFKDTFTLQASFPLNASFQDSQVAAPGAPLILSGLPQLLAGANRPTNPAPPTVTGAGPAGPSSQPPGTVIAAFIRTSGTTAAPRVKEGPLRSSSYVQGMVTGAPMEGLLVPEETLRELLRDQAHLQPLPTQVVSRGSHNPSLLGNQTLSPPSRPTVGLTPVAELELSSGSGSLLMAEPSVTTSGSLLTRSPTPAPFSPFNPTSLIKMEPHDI
# Procedure, shortened: as §1
# ETV2 = biological target: T6, ETV2 (Homo sapiens, UniProt O00321 1-342)
# T6 sequence: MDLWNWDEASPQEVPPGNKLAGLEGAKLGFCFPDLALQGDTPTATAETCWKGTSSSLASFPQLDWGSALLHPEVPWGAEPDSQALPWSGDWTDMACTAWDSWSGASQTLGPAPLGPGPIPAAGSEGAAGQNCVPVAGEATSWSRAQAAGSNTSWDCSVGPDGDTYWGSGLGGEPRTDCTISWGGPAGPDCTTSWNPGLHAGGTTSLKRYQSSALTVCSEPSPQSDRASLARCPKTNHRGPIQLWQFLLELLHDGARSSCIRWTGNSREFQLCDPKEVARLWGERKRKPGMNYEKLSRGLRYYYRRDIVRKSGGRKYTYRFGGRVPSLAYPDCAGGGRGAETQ
# Procedure, shortened: as §1
# ELF3 = biological target: T7, ELF3 (Homo sapiens, UniProt P78545 1-371)
# T7 sequence: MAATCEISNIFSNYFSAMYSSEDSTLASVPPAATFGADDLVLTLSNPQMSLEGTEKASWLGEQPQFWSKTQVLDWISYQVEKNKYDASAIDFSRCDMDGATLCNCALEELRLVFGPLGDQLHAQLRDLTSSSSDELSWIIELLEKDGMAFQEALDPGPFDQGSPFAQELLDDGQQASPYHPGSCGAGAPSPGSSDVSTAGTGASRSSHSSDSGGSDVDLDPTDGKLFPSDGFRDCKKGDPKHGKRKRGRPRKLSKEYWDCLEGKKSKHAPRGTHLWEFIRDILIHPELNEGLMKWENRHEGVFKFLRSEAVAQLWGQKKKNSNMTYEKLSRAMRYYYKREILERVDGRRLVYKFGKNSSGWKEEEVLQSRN
# Procedure, shortened: as §1
# ETV1 = ETV1 (Homo sapiens, UniProt P50549 1-477)
# Sequence of ETV1 (P50549 whole entry): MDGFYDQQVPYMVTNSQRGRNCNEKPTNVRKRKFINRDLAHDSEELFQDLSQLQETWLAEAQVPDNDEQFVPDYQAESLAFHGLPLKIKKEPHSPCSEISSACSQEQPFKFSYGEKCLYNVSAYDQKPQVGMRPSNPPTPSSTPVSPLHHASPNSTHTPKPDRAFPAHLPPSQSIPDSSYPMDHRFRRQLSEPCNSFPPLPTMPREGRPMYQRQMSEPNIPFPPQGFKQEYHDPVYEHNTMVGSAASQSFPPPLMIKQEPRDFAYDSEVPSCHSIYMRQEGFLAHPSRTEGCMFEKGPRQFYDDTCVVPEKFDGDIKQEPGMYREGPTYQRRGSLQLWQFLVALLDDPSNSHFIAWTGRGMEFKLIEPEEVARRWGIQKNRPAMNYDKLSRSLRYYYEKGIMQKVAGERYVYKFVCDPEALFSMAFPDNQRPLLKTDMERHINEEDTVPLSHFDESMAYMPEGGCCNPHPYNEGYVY
# Procedure, shortened: as §1
# ETV3L = biological target: T8, ETV3L (Homo sapiens, UniProt Q6ZN32 1-361)
# T8 sequence: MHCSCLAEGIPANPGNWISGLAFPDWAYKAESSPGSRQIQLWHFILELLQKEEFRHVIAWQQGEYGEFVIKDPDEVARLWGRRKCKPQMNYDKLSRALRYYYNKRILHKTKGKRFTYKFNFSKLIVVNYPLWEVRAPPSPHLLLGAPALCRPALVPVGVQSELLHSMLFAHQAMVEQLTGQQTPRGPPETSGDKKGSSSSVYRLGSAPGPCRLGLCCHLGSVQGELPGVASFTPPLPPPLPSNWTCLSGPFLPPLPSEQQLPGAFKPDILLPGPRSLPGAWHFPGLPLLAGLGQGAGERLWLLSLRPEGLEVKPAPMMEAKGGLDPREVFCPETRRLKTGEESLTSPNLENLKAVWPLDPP
# Procedure, shortened: as §1
# SPDEF = biological target: T9, SPDEF (Homo sapiens, UniProt O95238 1-335)
# T9 sequence: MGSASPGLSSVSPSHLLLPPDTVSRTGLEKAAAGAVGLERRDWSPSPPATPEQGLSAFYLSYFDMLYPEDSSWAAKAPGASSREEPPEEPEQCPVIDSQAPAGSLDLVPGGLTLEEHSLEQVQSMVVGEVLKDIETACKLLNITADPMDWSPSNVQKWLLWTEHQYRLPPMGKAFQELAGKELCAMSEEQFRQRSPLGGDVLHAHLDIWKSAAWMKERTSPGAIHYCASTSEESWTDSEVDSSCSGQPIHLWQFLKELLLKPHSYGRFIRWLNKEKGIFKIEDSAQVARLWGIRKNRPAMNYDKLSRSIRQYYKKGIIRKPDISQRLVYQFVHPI
# Procedure, shortened: as §1
# ETV7 = biological target: T10, ETV7 (Homo sapiens, UniProt Q9Y603 1-341)
# T10 sequence: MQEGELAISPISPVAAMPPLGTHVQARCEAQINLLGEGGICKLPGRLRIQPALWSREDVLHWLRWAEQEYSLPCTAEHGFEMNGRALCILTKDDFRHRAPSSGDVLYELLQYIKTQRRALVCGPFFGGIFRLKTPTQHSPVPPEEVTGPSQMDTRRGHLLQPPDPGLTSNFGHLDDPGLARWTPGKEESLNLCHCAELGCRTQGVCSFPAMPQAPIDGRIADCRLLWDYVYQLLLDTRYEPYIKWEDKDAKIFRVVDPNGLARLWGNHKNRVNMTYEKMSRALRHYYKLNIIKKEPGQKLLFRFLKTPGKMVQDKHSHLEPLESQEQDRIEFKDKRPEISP
# Procedure, shortened: as §1
# ETV3 = biological target: T11, ETV3 (Homo sapiens, UniProt P41162-2 1-143)
# T11 sequence: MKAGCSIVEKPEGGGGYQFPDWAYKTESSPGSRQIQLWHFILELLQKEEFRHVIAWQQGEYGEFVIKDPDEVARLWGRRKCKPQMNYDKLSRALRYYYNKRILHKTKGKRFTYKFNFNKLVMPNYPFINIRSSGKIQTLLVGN
# Procedure, shortened: as §1
# ETV6 = ETV6 (Homo sapiens, UniProt P41212 1-452)
# Sequence of ETV6 (P41212 whole entry): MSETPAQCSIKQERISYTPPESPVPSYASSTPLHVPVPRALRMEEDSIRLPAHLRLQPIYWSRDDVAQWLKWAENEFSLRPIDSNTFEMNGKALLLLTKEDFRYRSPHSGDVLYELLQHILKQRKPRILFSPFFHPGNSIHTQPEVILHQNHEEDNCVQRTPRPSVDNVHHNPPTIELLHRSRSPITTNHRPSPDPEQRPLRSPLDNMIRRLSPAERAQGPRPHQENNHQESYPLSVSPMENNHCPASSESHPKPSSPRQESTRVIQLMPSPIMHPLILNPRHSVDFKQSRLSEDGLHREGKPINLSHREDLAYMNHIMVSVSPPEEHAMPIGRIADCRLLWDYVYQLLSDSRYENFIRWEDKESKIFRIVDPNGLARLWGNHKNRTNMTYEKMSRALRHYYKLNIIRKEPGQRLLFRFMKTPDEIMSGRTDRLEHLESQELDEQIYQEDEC
# Procedure, shortened: as §1
sequence,measurement,setting,value
CGCCGG,binding signal,ELK1,"1.21 fold enrichment (6-mer frequency, TF over GST control)"
same,binding signal,GABPA,"1.14 fold enrichment (6-mer frequency, TF over GST control)"
same,binding signal,ERG,"1.19 fold enrichment (6-mer frequency, TF over GST control)"
same,binding signal,ELF1,"1.03 fold enrichment (6-mer frequency, TF over GST control)"
same,binding signal,EHF,"1.19 fold enrichment (6-mer frequency, TF over GST control)"
same,binding signal,FEV,"1.4 fold enrichment (6-mer frequency, TF over GST control)"
same,binding signal,ETV5,"1.15 fold enrichment (6-mer frequency, TF over GST control)"
same,binding signal,ELF4,"1.02 fold enrichment (6-mer frequency, TF over GST control)"
same,binding signal,ETV2,"1.06 fold enrichment (6-mer frequency, TF over GST control)"
same,binding signal,ELF3,"1.13 fold enrichment (6-mer frequency, TF over GST control)"
same,binding signal,ETV1,"1.02 fold enrichment (6-mer frequency, TF over GST control)"
same,binding signal,ETV3L,"1.06 fold enrichment (6-mer frequency, TF over GST control)"
same,binding signal,SPDEF,"1.05 fold enrichment (6-mer frequency, TF over GST control)"
same,binding signal,ETV7,"1.08 fold enrichment (6-mer frequency, TF over GST control)"
same,binding signal,ETV3,"1.1 fold enrichment (6-mer frequency, TF over GST control)"
same,binding signal,ETV6,"1.05 fold enrichment (6-mer frequency, TF over GST control)"
